Screens deposited in PubChem BioAssay by National Center for Advancing Translational Sciences (NCATS).
Sampled rows, rich in hits. Any-hit rate of the full collection: about 14%.
A350 autofl – compound fluoresces in the Alexa 350 spectral region; Compound autofluorescence, 340/450 nm, Alexa 350 dye-equivalents; hits give high values; max dye-equivalent concentration, M; 59,000 tested, 11% active; AID 590; in the data active means max dye-equivalent concentration above about 10 nM; inconclusive means mostly about 1.1 nM to 9.6 nM
AID923 – qHTS Assay for Allosteric/Competitive Inhibitors of Caspase-1: Spectroscopic Profiling in AFC Spectral Region; compound fluorescence, AFC spectral region (405/520 nm); Potency, µM (doses to about 57.5 µM), inactives show at the highest dose fluorescence increase, most hits filed as activators; 75,000 tested, 1.1% active; AID 923, 2007; further: potency means the concentration at half of the fitted maximal effect; 0% is about no effect
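Baseline compound fluorescence (AFC region, 405 nm ex/520 nm em) taken from the intercept of kinetic reads with 50 nM caspase-1 and 5 uM Ac-WEHD-AFC; normalized to an on-plate AFC standard curve; compounds titrated up to 57 uM.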
CRE Fsk mod – modulators of forskolin-stimulated CRE signaling in CHO cells; CHO CRE-bla reporter (cAMP response element driving beta-lactamase), forskolin EC10, beta-lactamase ratio; 71,000 tested, 2.5% active; Potency, µM (top dose mostly 38.2 µM), inactives show at the top dose activity change, negative = inhibition, actives largely listed as activators; AID 662; active means well fitted activation curve with a large enough effect in the signal ratio, with a control signal flat, not every such curve was filed as active; inconclusive means small, poorly fitted or top-dose-only effect, or effect the other way, or a change in a side signal; the % refers to the signal ratio; further: potency means the concentration at half of the fitted maximal effect; % of control where 0% means no effect
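CRE-bla CHO reporter cells treated with compound titration plus EC10 NKH 477 (water-soluble forskolin), incubated 3 h at 37 °C; CCF4 loading 2 h at room temperature, 460/530 nm emission ratio read, AC50 values derived for positive or negative modulators.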
HADH2 inh – blocks human hydroxyacyl-CoA dehydrogenase type II. Potency, µM (top dose mostly 57.1 µM), for the others: at the top dose activity change, negative = inhibition, usual class: inhibitors. recombinant HADH2, NADH fluorescence, beta-hydroxybutyryl-CoA. Q99714. 73,000 tested, 3.4% active; further: potency means the concentration at half of the fitted maximal effect; on the % scale 0 is the no-effect control and ±100 the full control effect; nearly all actives have a fitted effect of over 60% in size
Target sequence (Q99714 whole entry, looked up, one chain of several): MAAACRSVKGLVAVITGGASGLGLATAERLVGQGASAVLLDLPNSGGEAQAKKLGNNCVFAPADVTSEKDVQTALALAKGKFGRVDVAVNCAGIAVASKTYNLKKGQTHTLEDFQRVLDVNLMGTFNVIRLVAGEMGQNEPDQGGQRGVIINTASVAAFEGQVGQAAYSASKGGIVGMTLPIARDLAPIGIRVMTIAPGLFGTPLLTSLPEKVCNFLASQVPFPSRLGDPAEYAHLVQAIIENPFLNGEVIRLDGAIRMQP
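Read-out: 360 nm excitation, 450 nm emission, kinetic over 4 min. Conditions: His-tagged human HADH2 20 nM, pH 9.0 Tris with Tween-20, 1 mM NAD+, 90 uM beta-hydroxybutyryl-CoA.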
4-MU autofl – 4-MU region autofluorescence; compound autofluorescence, 340/450 nm, 4-MU equivalents; hits give high values; max dye-equivalent concentration, M; 59,000 tested, 11% active; AID 589; in the data active means max dye-equivalent concentration above about 10 nM; inconclusive means mostly about 1.1 nM to 9.6 nM
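Compounds in 100 mM Tris, pH 8.0, sat 15 min at room temperature before fluorescence was read at 340 nm excitation/450 nm emission; a per-plate six-point 4-MU standard curve converted signals to dye-equivalent concentration at each compound concentration.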
HSD17B inhib – inhibitors of human HSD17B10 dehydrogenase; recombinant HSD17B10, NADH fluorescence kinetic; Potency, µM (titrated, usually from 57.1 µM), for inactives: top-dose activity change, negative = inhibition, most hits filed as inhibitors; 75,000 tested, 7.6% active; AID 893;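 further: the protocol describes HADH2 (HSD17B10) and not the HSD17B4 of the title; potency means the concentration at half of the fitted maximal effect; on the % scale 0 is the no-effect control and ±100 the full control effect; nearly all actives have a fitted effect of over 70% in size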
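Activity followed as NADH fluorescence increase (ex 360, em 450 nm) every 30 seconds for 4 min, using final 90 uM beta-hydroxybutyryl CoA and 1 mM NAD+. Recombinant His-tagged enzyme, 20 nM, pH 9.0 Tris buffer, 15 min compound preincubation.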
An asterisk follows results filed as active; i = inactive; ? = inconclusive; . = no result shown; [ ] = dose if it differs, or a comment. Unless noted, the call rests on the fitted dose curve; in most records, active means well fitted curve in the direction sought with a large enough effect; inconclusive means small, poorly fitted or top-dose-only effect, or another doubt; inactive means no such curve, though single readings can be large; an effect the other way counts as inactive or inconclusive.

SMILES	A350 autofl	AID923	CRE Fsk mod	HADH2 inh	4-MU autofl	HSD17B inhib
CN1CCN2c3ccccc3Cc3ccccc3C2C1 (stereo not given)	1.5e-08M*	7%	.	.	1.3e-08M*	-7%
Cc1c(C(=O)NCc2cccnc2)sc2nc(-c3ccc(F)cc3)cn12	.	2%	3.2µM*	-5%	.	11%
O=C(CSc1nc2c(sc3ccccc32)c(=O)n1CCO)NCC1CCCO1 (stereo not given)	?	0%	16%	-1%	?	11%
O=C(Cn1cnc2c(nnn2-c2ccccc2)c1=O)NCCc1ccccc1	.	-3%	13µM*	12%	.	-16%
CC1CCCCN1CCNC(=O)c1ccc2c(=O)n(CCc3ccccc3)c(=O)[nH]c2c1 (stereo not given)	?	2%	-5%	26%	?	5%
Cc1ccc(C)c([C@@H]2NC(=O)c3ccccc3N2)c1	1.9e-07M*	1%[11.5 µM]	13%[7.6 µM]	14%[11.4 µM]	1.9e-07M*	4µM*
Cc1oc2nc(SCC(=O)NC3CCCCC3)nc(N)c2c1C	i	0%	13µM*	7%	i	-5%
CCCC(=O)c1ccc(N2CCN(C(=O)OCC)CC2)c(F)c1	1e-08M*	1%	0%	-2%	1e-08M*	-2%
Cc1ccc(C2C(C(=O)c3sc(-c4ccccc4)nc3C)=C(O)C(=O)N2CCN(C)C)o1 (stereo not given)	i	2%	1%	-4%	i	-2%
Cc1cc(=O)[nH]c2cc3oc4ccccc4c3cc12	2.7e-08M*	-3%[11.5 µM]	?	20%[11.4 µM]	2.9e-08M*	7%[11.4 µM]
COc1ccc2[nH]c(=O)c(CN(C(=O)C3CCCO3)c3ccc(C)cc3)cc2c1 (stereo not given)	4.5e-07M*	1%	3%	?	3.4e-07M*	?
CCOC(=O)c1oc2ccccc2c1NC(=O)c1cccc(OC)c1OC	2e-08M*	1%	4µM*	?	2e-08M*	32µM*
COc1ccc(-n2nnnc2SCC(=O)N2C(C)CCCC2C)c(OC)c1 (stereo not given)	i	1%	12%	4%	i	4%
Cc1noc(C)c1-c1nc(NC2CC2)c2ccccc2n1	i	4%	?	1%	i	-3%
Cc1cccc(NS(=O)(=O)c2cccc3cccnc23)n1	.	-1%	-5%	-11%	.	8%
Cc1ccc(C(CC(=O)c2ccco2)SCCO)cc1 (stereo not given)	1e-08M*	-2%	-16%	-20%	?	54%
CCCc1nc(SC2CCCC2)c2c(=O)n(C)c(=O)n(C)c2n1	.	2%	2.5µM*	10%	.	6%
CCCCC(CC)CNCC(CC)CCCC (stereo not given)	.	-1%	-4%	3%	.	-3%
COc1cccc2sc(Nc3nnc(-c4cccs4)o3)nc12	5.2e-08M*	5%	?	-7%	3.5e-08M*	?
CCN(CC)C(=O)CSc1ncnc2c1cnn2Cc1ccccc1	1.4e-08M*	2%	-9%	22%	1.1e-08M*	-27%
Cc1ccccc1-c1cc(-c2ccccc2O)n[nH]1	i	0%	1%	-10%	i	-22%
Cc1c(C(=O)NCCCN2CCOCC2)sc2nc(-c3ccc(F)cc3)cn12	i	1%	15%	8%	i	-4%
CCOC(=O)CC(N)c1ccc(OC)cc1 (stereo not given)	i	1%	12%	-1%	i	-2%
CCN(CC)CCCNc1oc(-c2cccc(Cl)c2)nc1C#N	7.5e-08M*	1%	3%	25µM*	6.3e-08M*	32µM*
O=[N+]([O-])c1ccc2c(c1)Cc1cc(N=Cc3ccc4c(c3)OCO4)ccc1-2	i	2%[11.5 µM]	-22%[7.6 µM]	-4%[11.4 µM]	i	5%[11.4 µM]
SMILES	A350 autofl	AID923	CRE Fsk mod	HADH2 inh	4-MU autofl	HSD17B inhib
CC(C)NC(=O)N1CCCC2(CCN(C(=O)c3ccncc3)CC2)C1	i	1%	-4%	5%	i	1%
CCOC(=O)N1CCN(c2ccc(C(=O)CC)cc2F)CC1	.	4%	0%	-10%	.	3%
NCCCCN=C(N)N	1.5e-08M*	0%	?	-6%	1.2e-08M*	-2%
COc1ccc(O[C@H]2C=C[C@@H](c3ccccc3)O[C@H]2COC(=O)CC/C(C)=N/O[C@@H]2O[C@H](COC(C)=O)[C@H](OC(C)=O)[C@H](OC(C)=O)[C@H]2OC(C)=O)cc1	.	1%[11.5 µM]	.	9%[11.4 µM]	.	2%[11.4 µM]
Oc1ccc(Nc2nc(-c3ccc(O)cc3)cs2)cc1	i	-1%	?	7.9µM*	i	-21%
COc1ccc(-c2csc(/C(C#N)=C(\O)CSc3nccn3C)n2)cc1OC	i	-2%	6.3µM*	?	i	-29%
COc1cc2c(cc1OC)C1=C(C#N)CC/C(=N\S(=O)(=O)c3ccccc3)N1CC2	.	3%	0.4µM*	-27%	.	-24%
C[C@H]1COC(=O)[C@H](Cc2ccccc2)NC(=O)[C@@H](C)COC(=O)[C@H](Cc2ccccc2)NC1=O	.	-1%[11.5 µM]	.	11%[11.4 µM]	.	7%[11.4 µM]
COC(=O)[C@@]1(Cc2ccc(F)cc2)[C@H]2c3cc(C(=O)N(C)C)n(Cc4ccsc4Br)c3C[C@H]2CN1C(=O)c1ccccc1	.	0%	?	16%	.	4%
CCC(CC)C(=O)Nc1cccc(-c2nc3ccccc3o2)c1	i	-1%	?	-10%	i	-18%
CC(C)C[C@@H](CC(=O)N[C@H](CC(=O)N[C@@H]1CCNC[C@H]1C(=O)N[C@H](CC(=O)N[C@@H](CCC(=O)O)CC(=O)O)Cc1ccccc1)C(C)C)NC(=O)[C@@H]1CCCC[C@H]1N	.	.	-7%	-11%	.	.
CCC1(C)Nc2ccccc2C(=O)N1O (stereo not given)	1.9e-08M*	1%	-2%	15%	1.6e-08M*	-9%
CCN(CC)C(=O)CN1CCN(c2ccccc2F)CC1	i	-1%	0%	7%	i	-6%
COC(=O)[C@H](C)NC(=O)[C@@H](C)CO	.	2%[11.5 µM]	.	-10%[11.4 µM]	.	3%[11.4 µM]
CC1=C(C(=O)OCc2ccccc2)C(C2CC2)NC(=O)N1CCCCCC(=O)O (stereo not given)	.	0%	23%	-7%	.	-10%
O=C(Nc1ccon1)c1cnc2sccn2c1=O	1.2e-08M*	-1%	-1%	25µM*	1.2e-08M*	25µM*
S=C(NC1CCCCC1)NC1CCCCC1	.	3%	1%	-14%	.	-9%
OCCNc1nc(-c2ccccc2)c2ccccc2n1	9.3e-07M*	.	.	.	8.1e-07M*	.
CCCCCn1c(=O)[nH]c2cc(C(=O)NCCN(CC)CC)ccc2c1=O	4e-08M*	1%	-5%	11%	4.4e-08M*	32µM*
CCCNC(=O)OC[C@@H]1O[C@H](CCO/N=C\c2ccc(C(=O)N3[C@H](c4ccc(C)cc4)[C@@H](C)CC[C@H]3C(=O)OC)cc2)C=C[C@@H]1Oc1ccc(OC)cc1	.	-2%[11.5 µM]	.	-4%[11.4 µM]	.	4%[11.4 µM]
CCOc1ccc(OCC)c(Nc2cc(C)nc3ncnn23)c1	.	-1%	?	-4%	.	4%
O=C(c1csnn1)N1CCC2(CCN(Cc3ccccc3)CC2)CC1	i	4%	-6%	-3%	i	8%
